FLuc modulator = counter-screen for miR-21 project: firefly luciferase inhibitors or activators. AID 588342. purified FLuc, Km substrates, luminescence inhibition. Potency, µM (doses to about 57.5 µM), inactives show top-dose activity change, negative = inhibition, most hits filed as inhibitors. 360,000 tested, 6.9% active;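 also: plate controls were vehicle for no effect and reference inhibitor for full effect; nearly all actives have a fitted effect of over 55% in size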
Target sequence (P08659 whole entry, looked up): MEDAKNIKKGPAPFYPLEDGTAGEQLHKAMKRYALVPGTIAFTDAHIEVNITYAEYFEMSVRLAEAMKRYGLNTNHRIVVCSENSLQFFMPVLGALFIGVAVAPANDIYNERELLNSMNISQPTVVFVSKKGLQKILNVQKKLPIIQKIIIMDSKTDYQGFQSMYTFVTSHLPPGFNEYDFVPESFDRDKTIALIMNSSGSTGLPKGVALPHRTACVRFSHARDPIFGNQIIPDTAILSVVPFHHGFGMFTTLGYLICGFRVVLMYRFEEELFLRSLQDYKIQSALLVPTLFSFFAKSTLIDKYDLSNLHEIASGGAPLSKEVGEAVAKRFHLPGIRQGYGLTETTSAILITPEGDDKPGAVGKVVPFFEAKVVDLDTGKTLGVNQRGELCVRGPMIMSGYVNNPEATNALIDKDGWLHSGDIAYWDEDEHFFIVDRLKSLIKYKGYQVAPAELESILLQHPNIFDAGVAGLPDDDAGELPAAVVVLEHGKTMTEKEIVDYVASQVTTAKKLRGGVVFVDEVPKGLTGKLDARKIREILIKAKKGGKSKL
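Purified P. pyralis luciferase, 10 nM final, with Km-level 10 uM D-luciferin and 10 uM ATP in 50 mM Tris acetate pH 7.5, 10 mM Mg acetate, 0.01% Tween-20, 0.05% BSA; 6-point qHTS titration about 60 µM downward; luminescence read.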
ELG1 genotox = genotoxicity induction in ELG1-luciferase HEK293T cells; HEK293T ELG1-luciferase reporter, luminescence, 16 h; AID 504466; Potency, µM (top dose mostly 46 µM), for inactives: at the highest dose activity change, positive = activation, most hits filed as activators; 330,000 tested, 1.3% active; also: % of control where 0% means no effect; nearly all actives have a fitted effect of over 60% in size
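Genotoxicity was scored as increased ELG1-luciferase reporter signal, measured by ONE-Glo luminescence (30 min, room temperature). Compound or vehicle exposure of the HEK293T reporter cells lasted 16 hr at 37°C.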
SMN2 splice up = increases expression of the SMN2 splice variant; HEK293 SMN2-luciferase splicing reporter, luminescence, 30-36 h; Potency, µM (highest dose often 46.1 µM), without a hit: top-dose activity change, positive = activation, actives largely listed as activators; 210,000 tested, 2.8% active; AID 1458; also: % of control where 0% means no effect; nearly all actives have a fitted effect of over 55% in size
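HEK293 cells carry an SMN2 minigene-luciferase reporter in which exon 7 inclusion puts luciferase in frame. Cells were seeded at 2000 cells/well, attached for 10-12 hours, then exposed to compounds for 30-36 hours at 37C before ONE-Glo luminescence.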
Luc counter = blocks Kinase-Glo luciferase, a counter-screen artifact; Q27757; Kinase-Glo luciferase, ATP luminescence, 8 min; Potency, µM (doses to about 38.3 µM), inactives show top-dose activity change, negative = inhibition, hits mostly inhibitors; 200,000 tested, 0.28% active; also: % is scaled to controls: 0 for no effect and ±100 for the full control effect; nearly all actives have a fitted effect of over 60% in size
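Compound is pinned into ATP-containing buffer (10 uM ATP, imidazole pH 7.2, 7 mM MgCl2). Kinase-Glo luciferase reagent is then added. Light output is recorded following an 8-min room-temperature incubation.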
NPC1 prom act = activates the NPC1 promoter; Huh7 NPC1 promoter luciferase reporter, 24 h; Potency, µM (titrated, usually from 9.22 µM), inactives show top-dose activation, hits mostly activators; 320,000 tested, 2.4% active; also: % of control where 0% means no effect; nearly all actives have a fitted effect of over 60% in size
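Cells: Huh7 expressing luciferase under the NPC1 promoter, 1500/well. Seeded 2 h, compound added, incubated 24 h at 37 °C. Luciferase reagent, 10 min ambient, then luminescence.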
Rab9 prom act = Rab9 promoter activation; Huh7 Rab9 promoter-luciferase reporter, luminescence, 24 h; Potency, µM (series often up to 9.22 µM), for the others: at the top dose activation, negative = inhibition, hits mostly activators; 320,000 tested, 2.8% active; AID 485297; also: % of control where 0% means no effect; nearly all actives have a fitted effect of over 60% in size
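Cell-based reporter: Huh7 stable for Rab9 promoter-driven luciferase, plated in reduced-serum medium with 10% FBS at 1500 cells/well, compound-treated 24 h at 37 °C, luminescence read after 10 min reagent.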
The depositor's hits bear a star; ? = inconclusive; / = no result shown; [ ] = dose if it differs, or a comment. An excerpt weighted towards active compounds, which were near 7.5% of everything screened. Calls follow the shape of the dose curve; as a rule, active = well fitted curve in the direction sought with a large enough effect; inconclusive = small, poorly fitted or top-dose-only effect, or another doubt; inactive = no such curve, though single readings can be large; an effect the other way counts as inactive or inconclusive. Potency is read from the fitted curve at half-maximal effect.

SMILES	FLuc modulator	ELG1 genotox	SMN2 splice up	Luc counter	NPC1 prom act	Rab9 prom act
COc1ccccc1C(=O)NCc1ccc(-c2nc3ccccc3s2)cc1	6µM*	18%	-12%[1.84 µM]	4%	28%	?
N#Cc1ccccc1NC(=O)COC(=O)c1ccc2c(c1)OCCO2	19µM*	6%	6%	-3%	1%	?
CCc1ccccc1NC(=O)Nc1cc(C(=O)NCc2ccc(C)cc2)ccc1N1CCCC1	2%	/	/	/	/	/
COC(=O)c1nnc(C(=O)N(C)Cc2ccccc2)c2[nH]c3ccccc3c12	/	/	1%	2%	/	/
COc1ccc(C(=O)Nn2c(SCC(=O)c3ccccc3)nc3ccccc3c2=O)cc1	6.7µM*	?	-45%	-9%	1.4µM*	0.56µM*
Cc1ccc(/C(N)=N/OC(=O)Oc2ccccc2)cc1	?	2%	-5%	-3%	-1%	1%
COC(=O)c1ccc(/C=N/n2c(C)nc3ccccc3c2=O)cc1	-10%	0%	/	/	4%	5%
CCS(=O)(=O)C1=NN2C(=N)/C(=C\c3ccc(OC(=O)c4ccco4)c(Br)c3)C(=O)N=C2S1	15µM*	2%[9.26 µM]	/	/	-4%	-2%
COc1ccnc(CS(=O)c2nc3ccc(OC(F)F)cc3[nH]2)c1OC (stereo unspecified)	/	/	-9%	-8%	/	/
COc1ccc(NC(=O)Cn2cnc3c(nc4n3CCCCC4)c2=O)c(OC)c1	-6%	/	/	/	/	/
CCCCNC(=O)CCn1c(=O)c2ccccc2n(Cc2cccc(Cl)c2)c1=O	0%	/	5%	/	/	/
Cc1ccccc1C(=O)Nc1nnc(-c2ccco2)s1	1.5µM*	1.5µM*	2µM*	-10%	0.56µM*	0.32µM*
Cc1nn(-c2cccc(C(F)(F)F)c2)c(Cl)c1/C=N/Nc1cccc(C(=O)O)c1	1.5µM*	0.41µM*	0.4µM*	2%	0.11µM*	0.1µM*
O=C(O)c1cccc(N/N=C/c2ccc(F)c(F)c2)c1	0.34µM*	?	1.1µM*	0%	0.28µM*	0.28µM*
CCc1sc(C(=O)Nc2nc(-c3ccccn3)cs2)cc1C	/	14%	/	/	/	/
O=C(N/N=C1/CCc2ccccc21)C1CC1	?	?	22%	-4%	7%	18%
CCCc1cc(=O)oc2cc(OCC(=O)NCC(O)c3ccccc3)ccc12 (stereo unspecified)	-1%	-2%[9.26 µM]	/	/	-1%	4%
Cc1c(Cc2ccccc2)c(=O)oc2c(C)c(OCC(=O)N[C@@H](Cc3ccccc3)C(=O)O)ccc12	?	2%	/	/	0%	0%
O=C(NC1CCCCCC1)C1CCN(C(=O)c2cccc(Cl)c2)CC1	4%	-3%	/	/	0%	2%
CCOC(=O)c1cc2c(ccc3ccccc32)oc1=O	?	5%	/	-7%	-1%	-5%
CCCn1c(/C=N/Nc2nc3ccccc3[nH]2)nc2ccccc21	13µM*	?	-29%	-1%	-2%	-25%
COc1ccccc1/C=C/c1nc2ccc(OC(C)=O)cc2c(=O)o1	?	1%	/	/	-2%	3%
Cn1c(Cl)c(/C=N/OC(=O)c2ccccc2Cl)c2ccccc21	6.7µM*	-2%	-1%	3%	2%	-1%
Cc1ccc(C(=O)N2CCc3cc(CNC(=O)c4ccccc4F)ccc32)cc1	19µM*	/	/	/	/	/
O=C(O)CCCCCn1c(O)c(C=C2N=c3ccccc3=N2)sc1=S	9.5µM*	-1%	-4%	0%	0%	-3%
SMILES	FLuc modulator	ELG1 genotox	SMN2 splice up	Luc counter	NPC1 prom act	Rab9 prom act
O=C(NCc1cccc(Br)c1)c1ccc(-n2cnc3cccnc32)cc1	-5%	/	/	/	/	/
COc1cc(/C=N/NC(=O)c2cccc(NC(=O)c3ccccc3C)c2)ccc1O	19µM*	-10%	/	/	12%	-1%
N/C(=N\N=C\c1ccc(O)cc1)c1nonc1N	11µM*	?	16µM*	?	3.2µM*	3.5µM*
CCN(CC)C(=O)Cn1c(=O)n(-c2ccc(C)c(C)c2)c(=O)c2c3c(sc21)CCCCC3	-17%	/	-5%	/	/	/
COc1cc(-c2nnc(CSc3nnc(Nc4ccc(Oc5ccccc5)cc4)s3)o2)cc(OC)c1OC	9.5µM*	-2%	13%	-1%	15%	14%
COc1cccc(C(=O)NCC(=O)N2CCN(c3ccc(C(F)(F)F)cn3)CC2)c1	3%	-4%	/	/	-5%	-19%
O=C(NCc1ccc(F)cc1)c1cc2c(=O)n3ccccc3nc2s1	-2%	/	2%	/	/	/
CC(C)OC(=O)CN1C(=O)S/C(=C/c2ccc(N3CCCCC3)o2)C1=O	21µM*	28%	-10%	-6%	1%	-3%
COc1ccc(Cc2nc3ccc(C(=O)N4C[C@@H](C)O[C@@H](C)C4)cc3o2)cc1OC	15µM*	?	/	/	26%	10%
COc1ccc(CCNC(=O)CCn2c(=O)c3cccn3c3ccc(F)cc32)cc1OC	-9%	/	/	/	/	/
O=C(COc1ccc(Br)cc1Cl)NC(=S)Nc1ccccn1	1.1µM*	1.6µM*	/	/	?	?
Cn1c(CC(=O)Nc2ccccc2)cc2ccccc21	-17%	4%	/	/	-3%	11%
CCCCn1c(N)c(N(CCOC)C(=O)COC(=O)COc2cccc(C(C)=O)c2)c(=O)[nH]c1=O	-1%	0%	/	/	-1%	-3%
O=C(CC1N=C2c3ccccc3N=C(SCc3cccc(F)c3)N2C1=O)NCc1ccc2c(c1)OCO2 (stereo unspecified)	-11%	/	/	/	/	/
O=C(CSc1nnc(-c2ccccc2Cl)o1)Nc1ccc2c(c1)OCCO2	?	?	14µM*	-2%	29%	?
Cc1ccc(-n2ncc3c(NCCCOC(C)C)ncnc32)c(C)c1	-1%	-6%	-1%	1%	0%	1%
NC(=O)c1ccsc1NC(=O)c1ccc2c(c1)CCCC2	0.6µM*	2.6µM*	1.6µM*	?	?	?
O=C(Nc1ccc(Br)cc1)N1CCCCC1	15µM*	14%	?	-10%	?	?
C=C(C)CNC(=S)Nc1nc2c(cc1C(=O)OCC)CCCC2	13µM*	?	4.5µM*	-1%	?	?
O=C(Nc1sc2c(c1C(=O)NCc1ccco1)CCCC2)c1ccc2c(c1)OCO2	12µM*	10µM*	?	5%	0%	?
Cc1ccc(C(=O)COC(=O)c2ccc(Cl)c(N)c2)s1	1.3µM*	14%	/	/	?	3.2µM*
CC(=O)Nc1ccccc1OCC(=O)c1ccc2c(c1)OCO2	-8%	?	/	/	3.5µM*	3.2µM*
O=C(Cn1nc2ccccc2n1)N/N=C/c1cc(Cl)cc([N+](=O)[O-])c1O	?	6%	-23%	-3%	-1%	-3%
CCCn1nc(NC(=O)c2ccccn2)c2cc3cc(C)ccc3nc21	11µM*	6%	?	2%	28%	15%

Screening data: PubChem BioAssay, National Center for Advancing Translational Sciences (NCATS)
